# Assay outcomes deposited in PubChem BioAssay by The Scripps Research Institute Molecular Screening Center.
# OPRM1-OPRD1 inv – inverse agonists of MOR-DOR heterodimerization, primary screen, cell-based, luminescence; AID 504357, 2011; actives 0.21% (n = 340,000); cell-based MOR-DOR heterodimer luminescence, inverse agonism; inhibition, % at 9.3 µM; in the data active = inhibition above about 22%, passing the limit was not always enough;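 also: 0% = cells with DMSO and 100% = wells without cells with DMSO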
# MOR-DOR ag – agonists of OPRM1-OPRD1 heterodimerization, primary screen, cell-based, luminescence; AID 504326, 2011; Mu-type opioid receptor (Homo sapiens) + Delta-type opioid receptor (Homo sapiens), …; activation, % at 9.3 µM; actives 0.3% (n = 340,000); cells; in the data active = activation above about 18%;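 also: 0% = vehicle-treated cells and 100% = reference agonist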
# HTR5A ag ctr – HTR5A agonists in luminescence cell assay, primary screen, counter-screen for OPRM1-OPRD1 heterodimer agonist project, full-deck HTS | 5-hydroxytryptamine receptor 5A (Homo sapiens), P47898 | cell-based | activation, % at 9.3 µM | actives 0.61% (n = 340,000); in the data active = activation mostly above about 9.5%, no sharp cut-off; inactive = mostly below about 7.6%;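 also: 0% = cells with vehicle only and 100% = reference agonist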
# Target sequence (P47898 whole entry, looked up): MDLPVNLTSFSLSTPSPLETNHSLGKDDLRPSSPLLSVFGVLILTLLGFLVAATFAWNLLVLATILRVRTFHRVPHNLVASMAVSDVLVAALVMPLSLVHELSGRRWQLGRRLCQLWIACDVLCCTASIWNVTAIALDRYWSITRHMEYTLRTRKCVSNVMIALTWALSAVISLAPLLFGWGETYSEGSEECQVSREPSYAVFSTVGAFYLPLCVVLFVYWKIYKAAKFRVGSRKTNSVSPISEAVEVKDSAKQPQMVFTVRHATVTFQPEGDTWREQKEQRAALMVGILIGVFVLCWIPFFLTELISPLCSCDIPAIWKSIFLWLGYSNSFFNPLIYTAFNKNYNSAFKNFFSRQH
# HTR5A inv ctr – HTR5A inverse agonists in luminescence cell assay, primary screen, counter-screen for OPRM1-OPRD1 heterodimer inverse agonist project, full-deck HTS. 5-hydroxytryptamine receptor 5A (Homo sapiens), P47898. HTR5A cell line, inverse agonism. inhibition, % at 9.3 µM. actives 0.083% (n = 340,000). AID 504634, 2011; in the data active = inhibition mostly above about 23%, no sharp cut-off; inactive = mostly below about 18%;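 also: 0% = cells with DMSO and 100% = no-cell wells with DMSO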
# OPRM1-D1 inv cf – inverse agonists of MOR-DOR heterodimerization, confirmation, cell-based, luminescence. shares compounds with OPRM1-OPRD1 inv. cells expressing OPRM1/OPRD1 heterodimer. AID 504900, 2011. inhibition, % at 9.3 µM. actives 20% (n = 580); in the data active = inhibition above about 32%;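 also: 0% = cells with DMSO and 100% = wells lacking cells with DMSO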
# HTR5A inv ctr2 – HTR5A inverse agonists, counter-screen for OPRM1-OPRD1 inverse agonist project, cell-based, luminescence; inhibition, % at 9.3 µM; AID 504914, 2011; HTR5A-expressing cells, inverse agonism; 580 tested, under 10 active; shares compounds with OPRM1-OPRD1 inv; call rule not given here;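 also: 0% = cells with DMSO and 100% = no-cell wells with DMSO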
# * = called active by the depositor; i = inactive; · = no result shown. Compounds with a hit are over-represented: about 1.1% of the library has one in this group of screens.
SMILES,OPRM1-OPRD1 inv,MOR-DOR ag,HTR5A ag ctr,HTR5A inv ctr,OPRM1-D1 inv cf,HTR5A inv ctr2
CN(C(=O)c1cccc(NC(=O)Cc2ccc(NC(=O)C3CCCN(C(=O)CCc4ccccc4)C3)cc2)c1)C1CCCC1 (stereo not drawn),-16,4,0,2,·,·
N#C/C(=C\c1ccncc1)c1nc2ccccc2c(=O)[nH]1,33*,-6,-2,7,-14,17
CC(C)CC(=O)NC1(C(F)(F)F)C(=O)N(CC(C)C)C2=C1C(=O)CC(C)(C)C2 (stereo not drawn),4,-1,-3,11,·,·
Cc1ccc(N=C2C(=O)Nc3ccccc32)c(C)c1,54*,-10,-3,13,21,2
CCn1ncc(S(=O)(=O)Nc2cccnc2)c1C,6,-1,9,-22,·,·
Cc1ccc(N=C2C(=O)Nc3c(C)cccc32)cc1,55*,-11,-4,14,32*,9
CC(=O)N1CCN(c2nnc(-c3ccc(C)cc3)c3ccccc23)CC1,6,-1,1,-2,·,·
Cc1ccc2c(c1)C(=O)C(=O)N2Cc1ccc(F)cc1,39*,-7,-2,5,-28,-10
COc1ccc(Nc2nc(OC)nc(OC)n2)cc1,18,-4,-3,12,·,·
O=C(CNc1ccc(F)cc1)c1ccccc1,37*,-6,-6,14,-9,6
COc1ccc2c(c1)CC/C(=C/c1ccncc1)C2=O,2,0,-3,-23,·,·
COc1ccc(N=C2C(=O)Nc3ccc(C)c(Br)c32)cc1,70*,-14,-2,6,-52,-3
O=C(COC(=O)c1cnccn1)c1ccc([N+](=O)[O-])cc1,22,-4,-2,-20,·,·
CCOC(=O)c1ccccc1OC(=O)NNc1ccccc1,37*,-7,-6,22,-18,-6
CN1C(=O)/C(=C/c2ccc(O)c([N+](=O)[O-])c2)N(C)C1=S,33*,-6,5,11,8,19
CN(C)C(CNC(=O)c1cc(S(=O)(=O)N(C)c2ccccc2)ccc1Cl)c1ccccc1 (stereo not drawn),4,-1,6,-17,·,·
CC(C)(C)NC(=O)CN(Cc1cccs1)C(=O)c1csnn1,4,-1,-3,-14,·,·
O=C(C1=C(Nc2ccccc2)c2ccccc2S(=O)(=O)N1)c1ccccc1,32*,-6,-3,7,19,14
O=C(CC1(O)C(=O)N(Cc2ccccc2)c2ccccc21)c1ccncc1 (stereo not drawn),40*,-8,-9,22,-152,-117
COc1ccc(S(=O)(=O)NNc2nc(C)cc(C)n2)cc1[N+](=O)[O-],46*,-8,2,0,54*,2
Cc1ccc(NNC(=O)c2ccno2)cc1Cl,52*,-10,3,5,-40,-268
Cc1cc(Br)ccc1N=C1C(=O)Nc2ccccc21,50*,-10,-4,15,14,8
CCc1ccc2c(c1)C(=O)C(=O)N2CCS(=O)(=O)c1ccccc1,45*,-9,-3,13,-28,-17
O=C1Nc2ccccc2C1=Nc1cccc([N+](=O)[O-])c1,48*,-8,1,-4,-138,-12
COC(=O)c1ccc(NC(=S)NC(=O)c2cccnc2)cc1,28*,-6,-7,-4,16,4
SMILES,OPRM1-OPRD1 inv,MOR-DOR ag,HTR5A ag ctr,HTR5A inv ctr,OPRM1-D1 inv cf,HTR5A inv ctr2
O=C(/C=C/c1cccs1)Nc1ccncc1,7,-1,-6,15,·,·
O=C(/C=C/c1ccccc1)C1=C(O)C(=O)N(CCO)C1c1ccccc1[N+](=O)[O-] (stereo not drawn),52*,-10,-4,20,-427,-37
CC(C)C(=O)Nc1nnc(NC(=S)Nc2ccccc2)s1,36*,-8,-3,14,34*,10
CCn1cc(S(=O)(=O)Nc2cccnc2)cn1,37*,-7,-10,7,41*,-12
COc1ccc(N(C(=O)c2ccco2)C(C(=O)NC2CCCCC2)c2cccs2)cc1OC (stereo not drawn),12,-2,6,-16,·,·
CC(OC(=O)Cn1cnc2c1c(=O)n(C)c(=O)n2C)C(=O)NC1CCCCC1C (stereo not drawn),7,-1,-1,-10,·,·
Cn1c(SCC(=O)Nc2ccc3c(c2)OCCO3)nnc1-c1ccncc1,-4,1,1,-11,·,·
Cc1ccc2c(c1)C(=O)C(=O)N2CCOc1ccccc1,38*,-8,-2,5,-6,-1
Cc1cc(N2CCN(C)CC2)nc2ccc(NC(=S)N3CCCCC3)cc12,17,-3,-5,13,·,·
O=c1c2cc(Br)ccc2[nH]c(=S)n1Cc1ccccn1,64*,-11,-1,2,-93,-20
O=[N+]([O-])c1ccc(Cl)cc1P(=O)(O)c1cc(Cl)ccc1[N+](=O)[O-],5,-1,-3,10,·,·
CCNC(=S)NNc1nnc(-c2ccccc2)c(-c2ccccc2)n1,50*,-10,2,17,29,8
Nc1c(C(=O)Nc2ccc(S(=O)(=O)N3CCCC3)cc2)sc2nc3cc4c(cc3cc12)CCC4,-13,2,0,15,·,·
Cc1ccc(N2C(=O)c3ccccc3C2=O)nc1,16,-3,-1,3,·,·
Cc1c(C)c2ccc(OCC(=O)Nc3ccc(N4CCC(C)CC4)cc3)cc2oc1=O,-19,4,5,6,·,·
CCOc1ccc(S(=O)(=O)NCCC(=O)NCc2cccnc2)cc1,9,-1,-1,4,·,·
CC(=O)Nc1ccc(Br)cc1C(=O)C(=O)O,36*,-7,-5,11,-13,-37
Cc1ccccc1N=C1C(=O)Nc2ccccc21,56*,-11,-2,6,-128,5
Cn1ccnc1Sc1cc(NCCCO)c([N+](=O)[O-])c2nonc12,37*,-7,-6,27,4,-2
Cc1cc(C)c(N=C2C(=O)Nc3ccccc32)c(C)c1,48*,-9,-5,19,-37,-32
C/C(=N\NC(=S)NCc1ccccc1)c1ccc(Br)cc1,-22,5,1,-2,·,·
